Measurements from PubChem BioAssay (NCI).
Compounds without any hit were thinned out: in the full panel of roughly 79,000, 15% have a hit. Values without a mark were called inactive. Active and inactive are the calls of the source. Cut-off read from the data, not from the text of the source: active = growth inhibition above about 70%; inactive = the rest.

Legend:
[1] = NCI Yeast Anticancer Drug Screen. Data for the wt1 strain (AID 149);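 note: 0% = growth of vehicle-treated wt1 cultures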; conditions: S. cerevisiae wt1 strain (SPY 50644) growth inhibition, hits give high values
Outline: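 Measured: growth of wt1 yeast under compound versus vehicle treatment, reported as inhibition.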

[2] = NCI Yeast Anticancer Drug Screen. Data for the rad50EPP+ strain (AID 151);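 note: 0% = growth of vehicle-treated control cultures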; conditions: S. cerevisiae rad50 mutant strain, hits give high values
Outline: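 Genetically defined yeast (rad50EPP+, DNA damage repair alteration) is grown with compound, and inhibition of growth is expressed relative to vehicle-treated controls.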

[3] = NCI Yeast Anticancer Drug Screen. Data for the mgt1 strain (AID 153); conditions: S. cerevisiae mgt1 mutant growth inhibition, hits give high values
Outline: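 In the mgt1 strain, test compounds were added and growth inhibition was determined relative to vehicle-treated controls.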

[4] = NCI Yeast Anticancer Drug Screen. Data for the rad50 strain (AID 155);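 note: 0% = growth of vehicle-only cultures of the same strain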; conditions: S. cerevisiae rad50 strain growth inhibition, hits give high values
Outline: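 Growth of the mutant yeast was measured after compound exposure and referenced to vehicle-treated cultures.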

[5] = NCI Yeast Anticancer Drug Screen. Data for the mec2-1 strain (AID 157); conditions: S. cerevisiae mec2-1 strain, hits give high values
Outline: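 Each compound was tested on mec2-1 yeast, a strain altered in DNA damage repair or cell cycle control. Growth inhibition is reported relative to vehicle.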

[6] = NCI Yeast Anticancer Drug Screen. Data for the rad14 strain (AID 159);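 note: 0% = growth of vehicle-treated control cultures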; conditions: S. cerevisiae rad14 strain growth inhibition, hits give high values
Outline: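 Here, inhibition of yeast growth was measured after compound exposure, using a strain with a genetic defect in DNA damage repair and vehicle-treated cultures as the reference.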

[7] = NCI Yeast Anticancer Drug Screen. Data for the sgs1 mgt1 strain (AID 161);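 note: 0% = growth of cultures given vehicle only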; conditions: S. cerevisiae sgs1 mgt1 strain, hits give high values
Outline: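 Mutant yeast exposed to compound; growth scored against vehicle-only wells.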

[8] = NCI Yeast Anticancer Drug Screen. Data for the CLN2oe strain (AID 163);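 note: 0% = growth of vehicle-only control cultures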; conditions: S. cerevisiae CLN2oe strain, hits give high values
Outline: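 First, the altered yeast strain was treated with each compound; second, its growth was measured; finally, inhibition was derived by comparison with vehicle controls.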

[9] = NCI Yeast Anticancer Drug Screen. Data for the cln2 rad14 strain (AID 165);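 note: 0% = growth equal to vehicle treated cultures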; conditions: S. cerevisiae cln2 rad14 strain, hits give high values
Outline: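 Test compounds were added to cln2 rad14 yeast cultures; inhibition of growth was then determined by comparison with vehicle treatment.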

[10] = NCI Yeast Anticancer Drug Screen. Data for the bub3 strain (AID 167); conditions: S. cerevisiae bub3 mutant strain, hits give high values
Outline: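 Whole-cell yeast assay. The mutant strain was incubated with compounds, and growth inhibition was determined by comparison with vehicle-treated cells.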

[11] = NCI Yeast Anticancer Drug Screen. Data for the wt2 strain (AID 169);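 note: 0% = growth of vehicle-treated yeast cultures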; conditions: S. cerevisiae wt2 strain growth inhibition, hits give high values
Outline: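 The panel's yeast strains carry defined changes in DNA repair or cell cycle genes. Each strain is grown with compound, and growth loss is scored relative to vehicle.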

[12] = NCI Yeast Anticancer Drug Screen. Data for the mlh1 strain (AID 171);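 note: 0% = growth of vehicle-treated control cultures of the same strain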; conditions: S. cerevisiae mlh1 strain growth inhibition, hits give high values
Outline: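 Inhibition values reflect reduced yeast growth in the presence of compound, referenced to vehicle controls, using a strain chosen for its alteration in DNA repair or cell cycle control.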

[13] = NCI Yeast Anticancer Drug Screen. Data for the sgs1 strain (AID 173);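 note: 0% = growth of vehicle-only control cultures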; conditions: S. cerevisiae sgs1 mutant, hits give high values
Outline: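 Vehicle-treated cultures served as reference for growth inhibition of a yeast strain altered in DNA damage repair or cell cycle control after compound exposure.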

[14] = NCI Yeast Anticancer Drug Screen. Data for the rad18 strain (AID 177); conditions: S. cerevisiae rad18 mutant growth inhibition, hits give high values
Outline: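 Steps: expose repair-mutant yeast to compound; measure growth; express as inhibition relative to vehicle control.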

[15] = NCI Yeast Anticancer Drug Screen. Data for the mlh1 rad18 strain (AID 175); conditions: S. cerevisiae mlh1 rad18 strain growth inhibition, hits give high values
Outline: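 Inhibition values reflect reduced growth of mutant yeast versus vehicle-treated controls following compound exposure; the mutations affect DNA damage repair.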

[16] = at 5.0 µM (retest, dose inferred, filed as 0.5)
[17] = at 50.0 µM (retest, dose inferred, filed as 5.0)

SMILES: CN(C)CCOc1ccc2c(c1)C/C(=C/c1ncc([N+](=O)[O-])n1C)C2=O
- growth inhibition ([1]; at 1.2 µM): 28%
- growth inhibition ([1]; at 3.7 µM): 5%
- growth inhibition ([1]; at 11.0 µM): 20%
- growth inhibition ([1]; at 33.0 µM): 21%
- growth inhibition ([1]; at 100.0 µM): 39%
- growth inhibition ([2]; at 1.2 µM): 22%
- growth inhibition ([2]; at 3.7 µM): 6%
- growth inhibition ([2]; at 11.0 µM): 10%
- growth inhibition ([2]; at 33.0 µM): 35%
- growth inhibition ([2]; at 100.0 µM): 59%
- growth inhibition ([3]; at 1.2 µM): 31%
- growth inhibition ([3]; at 3.7 µM): 36%
- growth inhibition ([3]; at 11.0 µM): 29%
- growth inhibition ([3]; at 33.0 µM): 36%
- growth inhibition ([3]; at 100.0 µM): 62%
- growth inhibition ([4]; at 1.2 µM): 40%
- growth inhibition ([4]; at 3.7 µM): 47%
- growth inhibition [4, 16]: 33%
- growth inhibition ([4]; at 11.0 µM): 64%
- growth inhibition ([4]; at 33.0 µM): 83% (active)
- growth inhibition [4, 17]: 75% (active)
- growth inhibition ([4]; at 50.0 µM): 74.3% (active)
- growth inhibition ([4]; at 100.0 µM): 91% (active)
- growth inhibition ([5]; at 1.2 µM): 31%
- growth inhibition ([5]; at 3.7 µM): 30%
- growth inhibition [5, 16]: 30%
- growth inhibition ([5]; at 11.0 µM): 53%
- growth inhibition ([5]; at 33.0 µM): 88% (active)
- growth inhibition [5, 17]: 95% (active)
- growth inhibition ([5]; at 50.0 µM): 89.2% (active)
- growth inhibition ([5]; at 100.0 µM): 90% (active)
- growth inhibition ([6]; at 1.2 µM): 33%
- growth inhibition ([6]; at 3.7 µM): 51%
- growth inhibition ([6]; at 11.0 µM): 81% (active)
- growth inhibition ([6]; at 33.0 µM): 95% (active)
- growth inhibition ([6]; at 100.0 µM): 97% (active)
- growth inhibition [7, 16]: 47%
- growth inhibition [7, 17]: 82% (active)
- growth inhibition ([7]; at 50.0 µM): 83.1% (active)
- growth inhibition ([8]; at 1.2 µM): 26%
- growth inhibition ([8]; at 3.7 µM): 35%
- growth inhibition ([8]; at 11.0 µM): 31%
- growth inhibition ([8]; at 33.0 µM): 27%
- growth inhibition ([8]; at 100.0 µM): 64%
- growth inhibition [9, 16]: 13%
- growth inhibition [9, 17]: 74% (active)
- growth inhibition ([9]; at 50.0 µM): 77.9% (active)
- growth inhibition ([10]; at 1.2 µM): 3%
- growth inhibition ([10]; at 3.7 µM): 10%
- growth inhibition [10, 16]: 6%
- growth inhibition ([10]; at 11.0 µM): 10%
- growth inhibition ([10]; at 33.0 µM): 20%
- growth inhibition [10, 17]: 6%
- growth inhibition ([10]; at 50.0 µM): 72.9% (active)
- growth inhibition ([10]; at 100.0 µM): 59%
- growth inhibition ([11]; at 1.2 µM): -40%
- growth inhibition ([11]; at 3.7 µM): -23%
- growth inhibition ([11]; at 11.0 µM): -30%
- growth inhibition ([11]; at 33.0 µM): -22%
- growth inhibition ([11]; at 100.0 µM): 25%
- growth inhibition ([12]; at 1.2 µM): 31%
- growth inhibition ([12]; at 3.7 µM): 36%
- growth inhibition ([12]; at 11.0 µM): 29%
- growth inhibition ([12]; at 33.0 µM): 36%
- growth inhibition ([12]; at 100.0 µM): 62%
- growth inhibition ([13]; at 1.2 µM): 29%
- growth inhibition ([13]; at 3.7 µM): 52%
- growth inhibition ([13]; at 11.0 µM): 65%
- growth inhibition ([13]; at 33.0 µM): 70% (active)
- growth inhibition ([13]; at 100.0 µM): 81% (active)
- growth inhibition ([14]; at 1.2 µM): 83% (active)
- growth inhibition ([14]; at 3.7 µM): 90% (active)
- growth inhibition ([14]; at 11.0 µM): 91% (active)
- growth inhibition ([14]; at 33.0 µM): 94% (active)
- growth inhibition ([14]; at 100.0 µM): 92% (active)

SMILES: Cc1cc2c(cc1C(=O)CCC(=O)O)CC1(C2)Cc2cc(C)c(C(=O)CCC(=O)O)cc2C1
- growth inhibition ([1]; at 1.2 µM): 3%
- growth inhibition ([1]; at 3.7 µM): 4%
- growth inhibition ([1]; at 11.0 µM): 12%
- growth inhibition ([1]; at 33.0 µM): 21%
- growth inhibition ([1]; at 100.0 µM): 35%
- growth inhibition ([2]; at 1.2 µM): 1%
- growth inhibition ([2]; at 3.7 µM): 0%
- growth inhibition ([2]; at 11.0 µM): 8%
- growth inhibition ([2]; at 33.0 µM): 15%
- growth inhibition ([2]; at 100.0 µM): 30%
- growth inhibition ([3]; at 1.2 µM): 2%
- growth inhibition ([3]; at 3.7 µM): 6%
- growth inhibition ([3]; at 11.0 µM): 12%
- growth inhibition ([3]; at 33.0 µM): 36%
- growth inhibition ([3]; at 100.0 µM): 42%
- growth inhibition ([4]; at 1.2 µM): 3%
- growth inhibition ([4]; at 3.7 µM): 2%
- growth inhibition [4, 16]: 13%
- growth inhibition ([4]; at 11.0 µM): 9%
- growth inhibition ([4]; at 33.0 µM): 21%
- growth inhibition [4, 17]: 36%
- growth inhibition ([4]; at 50.0 µM): 56.5%
- growth inhibition ([4]; at 100.0 µM): 42%
- growth inhibition ([5]; at 1.2 µM): -2%
- growth inhibition ([5]; at 3.7 µM): 1%
- growth inhibition [5, 16]: -4%
- growth inhibition ([5]; at 11.0 µM): 12%
- growth inhibition ([5]; at 33.0 µM): 26%
- growth inhibition [5, 17]: 14%
- growth inhibition ([5]; at 50.0 µM): 31.5%
- growth inhibition ([5]; at 100.0 µM): 56%
- growth inhibition ([6]; at 1.2 µM): -1%
- growth inhibition ([6]; at 3.7 µM): 2%
- growth inhibition ([6]; at 11.0 µM): 8%
- growth inhibition ([6]; at 33.0 µM): 22%
- growth inhibition ([6]; at 100.0 µM): 44%
- growth inhibition [7, 16]: -4%
- growth inhibition [7, 17]: 29%
- growth inhibition ([7]; at 50.0 µM): 49.9%
- growth inhibition ([8]; at 1.2 µM): -5%
- growth inhibition ([8]; at 3.7 µM): 2%
- growth inhibition ([8]; at 11.0 µM): 14%
- growth inhibition ([8]; at 33.0 µM): 27%
- growth inhibition ([8]; at 100.0 µM): 41%
- growth inhibition [9, 16]: 16%
- growth inhibition [9, 17]: 47%
- growth inhibition ([9]; at 50.0 µM): 38.4%
- growth inhibition ([10]; at 1.2 µM): -4%
- growth inhibition ([10]; at 3.7 µM): 0%
- growth inhibition [10, 16]: 13%
- growth inhibition ([10]; at 11.0 µM): 9%
- growth inhibition ([10]; at 33.0 µM): 17%
- growth inhibition [10, 17]: 62%
- growth inhibition ([10]; at 50.0 µM): 54.8%
- growth inhibition ([10]; at 100.0 µM): 54%
- growth inhibition ([11]; at 1.2 µM): 0%
- growth inhibition ([11]; at 3.7 µM): 2%
- growth inhibition ([11]; at 11.0 µM): 10%
- growth inhibition ([11]; at 33.0 µM): 26%
- growth inhibition ([11]; at 100.0 µM): 46%
- growth inhibition ([12]; at 1.2 µM): 5%
- growth inhibition ([12]; at 3.7 µM): 5%
- growth inhibition ([12]; at 11.0 µM): 14%
- growth inhibition ([12]; at 33.0 µM): 27%
- growth inhibition ([12]; at 100.0 µM): 50%
- growth inhibition ([13]; at 1.2 µM): 2%
- growth inhibition ([13]; at 3.7 µM): 7%
- growth inhibition ([13]; at 11.0 µM): 14%
- growth inhibition ([13]; at 33.0 µM): 33%
- growth inhibition ([13]; at 100.0 µM): 69%
- growth inhibition [15, 16]: -1%
- growth inhibition [15, 17]: 70% (active)
- growth inhibition ([15]; at 50.0 µM): 67.8%
- growth inhibition ([14]; at 1.2 µM): 1%
- growth inhibition ([14]; at 3.7 µM): 1%
- growth inhibition ([14]; at 11.0 µM): -3%
- growth inhibition ([14]; at 33.0 µM): 22%
- growth inhibition ([14]; at 100.0 µM): 63%
